From PubChem BioAssay AID651820 (National Center for Advancing Translational Sciences (NCATS), 2012)
The whole screen tested about 340,000 compounds, of which about 12,000 (3.5%) were called active. Inconclusive results (about 18%) are left out. Calls come from the whole dose curve; as a rule, active = well fitted inhibition curve with a large enough effect; inconclusive = small, poorly fitted or top-dose-only effect, or another doubt; inactive = no such curve, though single readings can be large or run the other way. The entries come from a sample that favours actives as a whole. Entries that show only a call come without a potency.

Test: qHTS Assay for Inhibitors of Hepatitis C Virus (HCV)
Settings: Huh7.5.1 HCVcc-Cre infection, luciferase reporter, 44 h; series mostly up to 41.8 µM
Method in brief: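 A cell-based infection assay in which seeded cells (1,000 per well) receive test compound after 4 h, are inoculated with HCVcc-Cre at approximately 0.5 moi, and are incubated 44 h before luminescence detection.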
Potency is the fitted concentration of half-maximal effect.

Structure (SMILES) | Potency | activity change, negative = inhibition
O=C(NCc1ccccc1Cl)C(=O)NCC1CCCN1S(=O)(=O)c1cccs1 (stereo unspecified) | inactive | 
O=C1CCCN2N=C(SCC(=O)Nc3ccc(Br)cc3)SC2=N1 | inactive | 
O=C(COC(=O)c1c(Cl)cccc1Cl)Nc1cccc(S(=O)(=O)NC2=NCCCCC2)c1 | inactive | 
CN1CCN(c2ccc(NC(=O)c3ccccc3)cc2)CC1 | inactive | 
O=C(COC(=O)c1ccc(F)cc1)Nc1nc2ccc([N+](=O)[O-])cc2s1 | inactive | 
Cc1cc(N/N=C/c2ccccc2F)c2ccccc2n1 | inactive | 
O=C(NCCS(=O)(=O)NCc1ccc(F)cc1)c1ccccc1 |  | -2.73% [at 8.37 µM] (inactive)
Cc1cc(NC(=O)COc2ccccc2C#N)no1 | inactive | 
COC(=O)C1=C(C)NC(=S)NC1c1ccc(OCC(=O)N2CC(C)OC(C)C2)c(OC)c1 (stereo unspecified) | inactive | 
Cc1ccccc1N1CCN(C(=O)c2cccnc2)CC1 | inactive | 
O=C(CN1CCc2cc3c(cc2C1)OCCCO3)Nc1ccccc1 | 11.2 µM (active) | 
O=C(O)c1ccc(S(=O)(=O)c2ccccc2)s1 | inactive | 
Cn1nc(C(F)(F)F)c(C(=O)Nc2cccc(C(F)(F)F)c2)c1SCc1ccc(Cl)cc1 | 10 µM (active) | 
CC(=O)c1cccc(NC(=O)c2ccncc2)c1 | inactive | 
Nc1ccc2[nH]c(=S)sc2c1 | inactive | 
COc1cc(/C=N/NC(=O)c2cc(-c3ccccc3C)nc3ccccc23)cc(OC)c1O | inactive | 
CC(=O)Nc1ccc(SC[C@H](Cc2ccccc2)N2CC[C@@H](C)CCC2=O)cc1 | inactive | 
CCC(=O)N(CCc1ccccc1)Cc1cc2cc(C)ccc2[nH]c1=O | inactive | 
CC(=O)c1c(C)[nH]c(C(=O)N2CCN(S(=O)(=O)c3ccc(F)c(F)c3)CC2)c1C | inactive | 
COc1cccc(CNS(=O)(=O)c2ccc3c(c2)CC(C)N3C(C)=O)c1 (stereo unspecified) | inactive | 
COC(=O)c1ccc(C(=O)OC)c(NC(=S)N2CCN(c3cc(Cl)ccc3C)CC2)c1 | inactive | 
O=C1Cc2cc(S(=O)(=O)Nc3cccc(F)c3)ccc2N1 | inactive | 
CC1CCCCC1NC(=O)c1cc(=O)[nH]c2ccccc12 (stereo unspecified) | inactive | 
CSCCC(NC(=O)c1ccco1)C(=O)Nc1cc(C)ccn1 (stereo unspecified) | inactive | 
COC(=O)[C@]1(CC(C)C)N[C@H](c2ccc(SC3CCCCC3)cc2)[C@@H]2C(=O)N(C)C(=O)[C@@H]21 | inactive | 
Fc1ccc(/C=N/Nc2nc(-c3cccnc3)nc3ccccc23)cc1 | inactive | 

Structure (SMILES) | Potency | activity change, negative = inhibition
O=C(NCc1ccc2c(c1)OCO2)c1c(-c2ccsc2)sc2ccccc12 | inactive | 
Cc1cc2oc(=O)cc(-c3ccccc3)c2c(C)c1-c1ccc(OC(F)(F)F)cc1 |  | -14.5% [at 8.37 µM] (inactive)
O=C1NCC(c2ccccc2)(c2ccccc2)C(=O)N1 | inactive | 
CCOc1ccc2nc(NC(=O)CSc3nc4c(c(=O)n(C)c(=O)n4C)n3CC)sc2c1 | 3.98 µM (active) | 
COc1cc(OC)cc(-c2c(-c3ccc(F)cc3)c3cc(-c4ccc5cc[nH]c5c4)ccc3n2C)c1 | 10 µM (active) | 
Nc1cccnc1Sc1ccccc1 | inactive | 
O=S(=O)(NC1CCCCC1)c1ccc(F)c2ccccc12 | 35.5 µM (active) | 
O=C(c1cc2nc(-c3ccccc3)cc(-c3ccccc3)n2n1)N1CCC2(CC1)OCCO2 | 10 µM (active) | 
CC(=O)NCCC(=O)Nc1cc(S(=O)(=O)N2CCCCC2)ccc1Oc1cccc(C)c1 | inactive | 
CC(=O)N1CCCc2cc(S(=O)(=O)CCC(=O)N3CCN(c4ccccc4)CC3)ccc21 | inactive | 
CC(C)c1ccc2c(c1)c(SC(C)(C)C)c(CC(C)(C)C(=O)O)n2Cc1ccc(Cl)cc1 | 10 µM (active) | 
Cc1nc2sc3c(c2c(=O)n1NC(=O)CCl)CCCC3 | inactive | 
O=C(Nc1cc(S(=O)(=O)N2CCOCC2)ccc1N1CCOCC1)c1c(F)cccc1Cl | inactive | 
CCC(C)n1c(-c2cc(OC)c(OC)c(OC)c2)nc2nc3ccccc3nc21 (stereo unspecified) | 15.8 µM (active) | 
COc1ccccc1N1CCN(C(=O)C2Cc3ccccc3CN2C(=O)c2ccco2)CC1 (stereo unspecified) | inactive | 
CCCCn1c(N)c(N(CC(C)C)C(=O)c2cnc(C)cn2)c(=O)[nH]c1=O | inactive | 
COc1ccc(C2C3=C(CCCC3=O)N(CC(=O)O)C3=C2C(=O)CCC3)cc1 | inactive | 
COc1ccc(CCNC(=O)C2CCCN(Cc3nc(-c4cccc(Cl)c4)oc3C)C2)cc1OC (stereo unspecified) | 10 µM (active) | 
COCCNc1nc(-n2nc(C)cc2C)nc2sc3c(c12)CCCC3 | 10 µM (active) | 
O=C(NCc1ccc(Cl)cc1)C(=O)NCC1CCCN1S(=O)(=O)c1cccs1 (stereo unspecified) | inactive | 
Cc1ccc(-c2csc(NCCc3nc4cc(Cl)c(Cl)cc4n3CCOCCO)n2)cc1 | inactive | 
COc1cccc(CNc2nc(C(F)(F)F)nc3ccccc23)c1 | 5.62 µM (active) | 
COc1ccc(C(=O)C[n+]2ccc(C)cc2)cc1 | inactive | 
O=C(CCCOc1ccccc1)NNC(=O)c1ccc(Cl)cc1 | inactive | 
CCOc1ccc(Br)cc1S(=O)(=O)Nc1ccc(S(=O)(=O)Nc2cc(C)on2)cc1 | inactive | 
CNS(=O)(=O)c1ccc(C(=O)NCC(=O)NCCc2ccc3c(c2)OCCO3)cc1 | inactive | 

Structure (SMILES) | Potency | activity change, negative = inhibition
CCn1c(NCCc2ccc(OC)c(OC)c2)nc2c1c(=O)n(C)c(=O)n2C | 11.2 µM (active) | 
CN(C)C(=O)CCc1ccc2c3c([nH]c2c1)[C@]1(C)[C@@H](C(=O)N2CCCCC2)C[C@H](CC(=O)NCCC2=CCCCC2)C(=O)N1CC3 | inactive | 
COc1ccc(-c2cc(C(=O)NCCCN3CCCC3=O)c3ccccc3n2)cc1OC | inactive | 
Cc1ccc(S(=O)(=O)N2CC(O)C[C@H]2C(=O)OCC(=O)Nc2ccc(N3CCOCC3)cc2)cc1C (stereo partly specified) | inactive | 
O=C(C1CCCN(S(=O)(=O)c2ccccc2)C1)N1CCN(c2ccc(F)cc2)CC1 (stereo unspecified) | 20 µM (active) | 
C=CCC1(CC=C)CCCN1C(=O)c1cc(COc2ccc(-n3cncn3)cc2)on1 | 5.01 µM (active) | 
COc1cccc(NC(=O)CSc2nnc(C3CCCCC3)n2N)c1 | inactive | 
C[C@H]1COC(=O)[C@H](CC(=O)OC(C)(C)C)C/C=C\C[C@@H](CC(=O)N[C@H](CO)Cc2ccccc2)C(=O)N1 | inactive | 
CCN1C(=O)N[C@@H](c2ccccc2)C(C(=O)OC)=C1C | inactive | 
CCOC(=O)CSc1nc2c(sc(=S)n2CCc2ccccc2)c(=O)n1Cc1ccco1 | 14.1 µM (active) | 
CCN1C[C@@H]2[C@@H]3C(=O)N(Cc4ccccc4)C(=O)[C@@H]3[C@](C)(C1=O)N2C(=O)c1ccc(C(C)(C)C)cc1 | inactive | 
CCCN(CC(=O)Nc1ccccc1OC)C(=O)CCC(=O)c1ccc(F)cc1 | inactive | 
CCC(C)N1C(=S)SC(C)(C)C1N(O)C(=O)NC1CCCCC1 (stereo unspecified) | inactive | 
CCCn1c(N)c(N(CCOC)C(=O)C2CCCC2)c(=O)[nH]c1=O | inactive | 
Cc1ccc(S(=O)(=O)N2CCCCC2)cc1NC(=O)[C@@H]1CCCN1C(=O)c1cccs1 | inactive | 
Cc1ccc(NC(=O)C(C)Sc2nnc(C3CC3)n2C2CC2)cc1S(=O)(=O)N1CCOCC1 (stereo unspecified) | inactive | 
CCCCn1c(N)c(N(CC)C(=O)c2ccc(N(C)S(=O)(=O)c3ccc(C)cc3)cc2)c(=O)[nH]c1=O | inactive | 
COc1cccc(C(=O)Nc2c3c(nn2-c2cccc(C)c2C)CS(=O)(=O)C3)c1OC | inactive | 
O=C(CCNC(=O)c1ccccc1Cl)NN=Cc1ccco1 | inactive | 
O=C(c1ccc(N2CCOCC2)c([N+](=O)[O-])c1)N1CCN(c2ccccc2F)CC1 | inactive | 
Cc1ccc(C)c(NC(=O)C(c2ccccc2)N2CCN(CC(=O)NC3CC3)CC2)c1 (stereo unspecified) | inactive | 
CCOc1ccc(-n2c(O)c(/C=N/Nc3nnc(C)c(=O)[nH]3)c3ccccc3c2=O)cc1 | inactive | 
OC(COc1ccccc1)Cn1cc(Br)cn1 (stereo unspecified) | inactive | 
O=C(N/N=C/c1ccc(OC(=O)c2ccccc2Cl)cc1)c1ccc(O)cc1 | inactive | 
O=C(Nc1ccc2nc3n(c(=O)c2c1)CCCCC3)c1ccccc1Cl | inactive | 
Cc1ccc(C(=O)NNC(=O)OC(C)(C)C)c(Cl)c1 | inactive | 

Structure (SMILES) | Potency | activity change, negative = inhibition
Cc1cccc(C(=O)OC(C)C(=O)NC2CCCc3ccccc32)c1O (stereo unspecified) | inactive | 
CC(C)N(Cc1ccccc1)C(=O)COC(=O)c1ccccc1SCC(=O)N1CCCC1 | inactive | 
COC(=O)C1CC2=C(CC(C)(C)CC2=O)N(c2ccccc2)C1=O (stereo unspecified) | inactive | 
COc1cccc(N2CC(NC(=O)c3ccc4ccccc4c3)CC2=O)c1 (stereo unspecified) | inactive | 
COc1cc(OC)cc(C(=O)NNC(=O)CCOc2ccccc2OC)c1 | inactive | 
O=C(NCc1ccc2c(c1)OCO2)c1cc([N+](=O)[O-])ccc1N1CCOCC1 | inactive | 
COc1ccc(CCNc2nc(C)cc(C)n2)cc1OC | inactive | 
COc1cc(/C=C/C(=O)OCC(=O)NCCCc2ccccc2)ccc1O | inactive | 
O=C(NC1CCCC1)C1CCN(C(=O)Nc2cccc(Cl)c2)CC1 | inactive | 
COc1cc(CN2CCC(n3nccc3NC(=O)CCCc3ccccc3)CC2)ccc1O | inactive | 
O=C(CN1C(=O)NC2(CCCCCCC2)C1=O)NCc1ccc(F)cc1 | inactive | 
COC(=O)c1c(NC(=O)CSc2nncs2)sc2c1CCCCC2 | 7.08 µM (active) | 
Cc1ccc(C(=O)c2ccc(N3CCN(C)CC3)c([N+](=O)[O-])c2)cc1 | 10 µM (active) | 
COc1ccc(CCNC(=O)C(=O)NCC2OCCN2S(=O)(=O)c2ccc(F)cc2)cc1OC (stereo unspecified) | inactive | 
CCCN(C(=O)CSc1nnc(N)s1)c1c(N)n(Cc2ccccc2)c(=O)[nH]c1=O | inactive | 
COc1ccc(-c2c(-c3cc(OC)cc(OC)c3)n(C)c3ccc(-c4ccn[nH]4)cc23)cc1 | 11.2 µM (active) | 
CCOC(=O)[C@H]1[C@H]2COc3cc(OC)ccc3[C@@H]2N2C(=O)CN(Cc3ccc(Cl)cc3)C(=O)[C@@]12C | inactive | 
CCC1(c2ccccc2)NC(=O)N(CC(=O)Nc2ccccc2C(=O)NC2CCCC2)C1=O (stereo unspecified) | inactive | 
CCc1ccccc1NC1c2ccccc2C(=O)N1c1cccnc1 (stereo unspecified) | inactive | 
C#CCOCCOCCOCCNc1nc(N2CCN(C(=O)[C@H](CO)n3cc([C@@H](N)C(C)C)nn3)CC2)nc(N2CCN(C(=O)[C@H](CCC(=O)O)n3cc([C@@H](N)[C@H](C)CC)nn3)CC2)n1 | inactive | 
CC1CCc2sc3nc(N4CCN(CCO)CC4)n4ncnc4c3c2C1 (stereo unspecified) | 20 µM (active) | 
COC(=O)[C@]1(Cc2ccccc2)N[C@H](CN(C)S(=O)(=O)c2ccc(F)cc2)[C@@H]2C(=O)N(Cc3ccccc3)C(=O)[C@@H]21 | inactive | 
Oc1ccc(/C=N/Nc2nc(-c3ccccc3F)nc3ccccc23)c(O)c1 | 11.2 µM (active) | 
